Data from PubChem BioAssay (NCI).
About 79,000 compounds went through this panel and 15% of them were active in at least one assay; those are over-represented in the sample as a whole. The source made the active and inactive calls. Cut-off read from the data, not from the text of the source: active = growth inhibition above about 70%; inactive = the rest.

What was measured:
[1] = NCI Yeast Anticancer Drug Screen. Data for the rad52 strain (AID 147);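 note: 0% = growth of vehicle-treated control cultures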; details: S. cerevisiae rad52 mutant growth inhibition, hits give high values
Summary of the method: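 Here a repair-compromised yeast strain receives each compound; its growth is then quantified and normalised to vehicle-only controls.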

[2] = NCI Yeast Anticancer Drug Screen. Data for the wt1 strain (AID 149);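 note: 0% = growth of vehicle-treated wt1 cultures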; details: S. cerevisiae wt1 strain (SPY 50644) growth inhibition, hits give high values
Summary of the method: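 Compounds are added to wt1 yeast cultures. Growth is then measured. Inhibition is expressed relative to vehicle-treated controls.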

[3] = NCI Yeast Anticancer Drug Screen. Data for the rad50EPP+ strain (AID 151);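 note: 0% = growth of vehicle-treated control cultures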; details: S. cerevisiae rad50 mutant strain, hits give high values
Summary of the method: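 Read-out is yeast growth inhibition relative to vehicle; cells used were the rad50EPP+ strain.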

[4] = NCI Yeast Anticancer Drug Screen. Data for the rad50 strain (AID 155);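 note: 0% = growth of vehicle-only cultures of the same strain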; details: S. cerevisiae rad50 strain growth inhibition, hits give high values
Summary of the method: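 Inhibition values express reduced yeast growth in compound-treated cultures relative to vehicle-treated controls.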

[5] = NCI Yeast Anticancer Drug Screen. Data for the mec2-1 strain (AID 157); details: S. cerevisiae mec2-1 strain, hits give high values
Summary of the method: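 Using mec2-1 yeast: add compound, measure growth, express inhibition versus vehicle-treated cultures.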

[6] = NCI Yeast Anticancer Drug Screen. Data for the rad14 strain (AID 159);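 note: 0% = growth of vehicle-treated control cultures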; details: S. cerevisiae rad14 strain growth inhibition, hits give high values
Summary of the method: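 A mutant yeast strain defective in DNA damage repair is treated with compound; inhibition of its growth is scored against untreated, vehicle-exposed cultures.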

[7] = NCI Yeast Anticancer Drug Screen. Data for the sgs1 mgt1 strain (AID 161);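 note: 0% = growth of cultures given vehicle only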; details: S. cerevisiae sgs1 mgt1 strain, hits give high values
Summary of the method: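 This yeast growth screen uses a strain with defined DNA-repair lesions; compound-treated growth is compared with vehicle-treated growth.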

[8] = NCI Yeast Anticancer Drug Screen. Data for the CLN2oe strain (AID 163);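 note: 0% = growth of vehicle-only control cultures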; details: S. cerevisiae CLN2oe strain, hits give high values
Summary of the method: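 Whole-cell yeast growth assay. A strain engineered for altered cell-cycle control received compound, and inhibition relative to vehicle-treated cultures was recorded.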

[9] = NCI Yeast Anticancer Drug Screen. Data for the cln2 rad14 strain (AID 165);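 note: 0% = growth equal to vehicle treated cultures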; details: S. cerevisiae cln2 rad14 strain, hits give high values
Summary of the method: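 Yeast strain cln2 rad14, bearing defects in cell cycle control and DNA repair, serves as the test system; values reflect growth inhibition compared with vehicle.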

[10] = NCI Yeast Anticancer Drug Screen. Data for the bub3 strain (AID 167); details: S. cerevisiae bub3 mutant strain, hits give high values
Summary of the method: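 Steps: expose the mutant yeast strain to compound; grow alongside vehicle-treated cultures; measure growth; express inhibition against the vehicle cultures.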

[11] = NCI Yeast Anticancer Drug Screen. Data for the wt2 strain (AID 169);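 note: 0% = growth of vehicle-treated yeast cultures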; details: S. cerevisiae wt2 strain growth inhibition, hits give high values
Summary of the method: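 Treated yeast vs. vehicle-treated yeast: growth inhibition determined.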

[12] = NCI Yeast Anticancer Drug Screen. Data for the mlh1 strain (AID 171);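 note: 0% = growth of vehicle-treated control cultures of the same strain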; details: S. cerevisiae mlh1 strain growth inhibition, hits give high values
Summary of the method: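 A yeast strain with a defined genetic lesion serves as the test organism. Cultures receive compound or vehicle, and growth is measured.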

[13] = NCI Yeast Anticancer Drug Screen. Data for the sgs1 strain (AID 173);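 note: 0% = growth of vehicle-only control cultures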; details: S. cerevisiae sgs1 mutant, hits give high values
Summary of the method: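 A genetically defined yeast mutant is incubated with the test compound, and its growth is compared to that of the same strain given vehicle.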

[14] = NCI Yeast Anticancer Drug Screen. Data for the mlh1 rad18 strain (AID 175); details: S. cerevisiae mlh1 rad18 strain growth inhibition, hits give high values
Summary of the method: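 Steps: expose repair-defective yeast to compound; measure growth; express inhibition against vehicle-treated controls.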

[15] = NCI Yeast Anticancer Drug Screen. Data for the rad18 strain (AID 177); details: S. cerevisiae rad18 mutant growth inhibition, hits give high values
Summary of the method: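 Measured value is growth inhibition of a yeast strain bearing a DNA repair alteration, referenced to vehicle-treated cells.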

[16] = at 5.0 µM (retest, dose inferred, filed as 0.5)
[17] = at 50.0 µM (retest, dose inferred, filed as 5.0)

Measured: growth inhibition

C=CC[N+]12CN3CN(CN(C3)C1)C2
active: [5]; [17] 70% | [5]; at 100.0 µM 98% | [7]; [17] 98% | [8]; at 100.0 µM 70% | [9]; [17] 96% | [10]; at 33.0 µM 75% | [10]; [17] 97% | [10]; at 100.0 µM 94% | [12]; at 100.0 µM 74%
inactive: [1]; at 1.2 µM -8% | [1]; at 3.7 µM 5% | [1]; at 11.0 µM -11% | [1]; at 33.0 µM -5% | [1]; at 100.0 µM 29% | [2]; at 1.2 µM -10% | [2]; at 3.7 µM -28% | [2]; at 11.0 µM -21% | [2]; at 33.0 µM -23% | [2]; at 100.0 µM 41% | [3]; at 1.2 µM 7% | [3]; at 3.7 µM 2% | [3]; at 11.0 µM -31% | [3]; at 33.0 µM 16% | [3]; at 100.0 µM 68% | [4]; at 1.2 µM 8% | [4]; at 3.7 µM -1% | [4]; [16] 38% | [4]; at 11.0 µM -21% | [4]; at 33.0 µM -3% | [4]; [17] 65% | [4]; at 50.0 µM 29.8% | [4]; at 100.0 µM 32% | [5]; at 1.2 µM -12% | [5]; at 3.7 µM -24% | [5]; [16] 43% | [5]; at 11.0 µM -31% | [5]; at 33.0 µM 45% | [5]; at 50.0 µM 20.6% | [6]; at 1.2 µM -35% | [6]; at 3.7 µM -34% | [6]; at 11.0 µM -31% | [6]; at 33.0 µM -16% | [6]; at 100.0 µM 31% | [7]; [16] -2% | [7]; at 50.0 µM 59.8% | [8]; at 1.2 µM -24% | [8]; at 3.7 µM -32% | [8]; at 11.0 µM -17% | [8]; at 33.0 µM -9% | [9]; [16] 67% | [9]; at 50.0 µM 7.55% | [10]; at 1.2 µM -1% | [10]; at 3.7 µM 12% | [10]; [16] 20% | [10]; at 11.0 µM 12% | [10]; at 50.0 µM 2.1% | [11]; at 1.2 µM -49% | [11]; at 3.7 µM -52% | [11]; at 11.0 µM -52% | [11]; at 33.0 µM -28% | [11]; at 100.0 µM 23% | [12]; at 1.2 µM -25% | [12]; at 3.7 µM -22% | [12]; at 11.0 µM -23% | [12]; at 33.0 µM 13% | [13]; at 1.2 µM -20% | [13]; at 3.7 µM -17% | [13]; at 11.0 µM -21% | [13]; at 33.0 µM -4% | [13]; at 100.0 µM 43% | [14]; [16] 38% | [14]; [17] 52% | [14]; at 50.0 µM 10.2% | [15]; at 1.2 µM 18% | [15]; at 3.7 µM 19% | [15]; at 11.0 µM -13% | [15]; at 33.0 µM 13% | [15]; at 100.0 µM 12%
